Only some compounds are listed: those with a hit (about 2.4% of all), similar ones and a draw of the others.
LT uptake inh: qHTS Assay for Anthrax Lethal Toxin Internalization; Cells, anthrax lethal toxin internalization, FRET ratio (460/530); Potency, µM (titrated, usually from 40 µM), for inactives: top-dose activity change, negative = inhibition, most hits filed as inhibitors; 70,000 tested, 0.67% active; further: on the % scale 0 is the no-effect control and ±100 the full control effect; nearly all actives have a fitted effect of over 50% in size
AmpC det inh: Promiscuous and Specific Inhibitors of AmpC Beta-Lactamase (assay with detergent). P00811. purified AmpC, nitrocefin hydrolysis with detergent. Potency, µM (doses to about 28.7 µM), inactives show top-dose activity change, negative = inhibition. 71,000 tested, 0.09% active. AID 584, 2007; active means well fitted curve in the direction sought with a large enough effect; inconclusive means small, poorly fitted or top-dose-only effect; further: on the % scale 0 is the no-effect control and ±100 the full control effect
Target sequence (P00811 whole entry, looked up): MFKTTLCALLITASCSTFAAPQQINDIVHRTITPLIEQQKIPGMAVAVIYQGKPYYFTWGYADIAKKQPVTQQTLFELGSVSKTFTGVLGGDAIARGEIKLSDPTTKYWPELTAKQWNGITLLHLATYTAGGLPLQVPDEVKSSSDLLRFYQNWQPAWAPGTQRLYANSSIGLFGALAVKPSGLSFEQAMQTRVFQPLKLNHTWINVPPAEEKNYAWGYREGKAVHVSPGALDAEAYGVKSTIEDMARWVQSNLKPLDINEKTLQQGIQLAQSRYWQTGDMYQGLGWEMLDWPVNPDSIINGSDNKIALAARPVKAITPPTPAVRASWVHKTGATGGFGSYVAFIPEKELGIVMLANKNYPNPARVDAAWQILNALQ
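E. coli AmpC (5.3 nM) in 20 mM phosphate pH 7.0 with 0.01% Triton X-100, preincubated 15 min RT with compound; nitrocefin (2 uL of 800 uM stock) hydrolysis followed by 480 nm absorbance every 20 s over 4 min.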
Prx2 Sm inh: Schistosoma Mansoni Peroxiredoxins (Prx2). S. mansoni Prx2 activity coupled to TGR/GSH (TGR is thioredoxin glutathione reductase), NADPH fluorescence loss, qHTS. AID 448, 2006. Potency, µM. Schistosoma mansoni peroxiredoxin 2 (Prx2). 65,000 tested, 0.07% active
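Prx2 activity was followed as the loss of NADPH fluorescence (ex 365/em 450 nm), read every 30 sec for 8 min after H2O2 start. The enzyme mix (50 nM Prx2, 25 nM TGR, GSH, NADPH; pH 7.4 phosphate buffer) was incubated with compound for 15 min at room temperature first.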
AmpC nodet inh: Promiscuous and Specific Inhibitors of AmpC Beta-Lactamase (assay without detergent). Potency, µM (doses to about 28.7 µM), inactives show at the top dose activity change, negative = inhibition. 71,000 tested, 1.8% active. AmpC nitrocefin hydrolysis, absorbance 480 nm, no detergent. AID 585, 2007; further: % of control where 0% means no effect
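Enzyme, pH 7.0 phosphate. Compound titrations were pre-incubated with AmpC for 15 min at room temperature before nitrocefin (stock 800 uM) addition; product formation was recorded at 480 nm every 20 s for 4 min.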
Starred values were filed as active, the others as inactive; ? = inconclusive; / = not tested or not shown; ! = a repeat was not active; [ ] = dose if it differs, or a comment. Unless noted, the call rests on the fitted dose curve. Potency means the concentration at half of the fitted maximal effect.

SMILES	LT uptake inh	AmpC det inh	Prx2 Sm inh	AmpC nodet inh
COc1cc(CN2CCCCC2)cc2cc(C(=O)O)c(=O)oc12	?	-3%[5.75 µM]	>57	2%[5.75 µM]
COc1ccc(C(O)C(CN2CCOCC2)c2ccccc2)cc1F (stereo unspecified)	2%	5%	>57	4%
CC(=O)C1=C(C)NC(SCC(=O)c2ccc(Cl)c(Cl)c2)=C(C#N)C1c1ccco1 (stereo unspecified)	?	6%	/	-4%
COc1ccccc1OCC(=O)Nc1oc(-c2ccccc2)c(-c2ccccc2)c1C#N	-24%	-2%	>57	-17%
[Cl-].[Cl-].[Hg+2]	?	13µM*	/	1.3µM*
COc1ccc2cc3cc(C(=O)NCc4ccc5c(c4)OCO5)oc3nc2c1	9%	-2%	>57	3%
CCOC(=O)Cc1csc(-n2sc3ccccc3c2=O)n1	3.2µM*	9%	>57	6%
CC(=O)N[C@@H]1CONC1=O	-10%[8 µM]	-5%[5.75 µM]	>57	2%[5.75 µM]
CCS(=O)(=O)Nc1ccc2c(c1)N(C(C)=O)c1ccccc1CC2	?	-1%	>57	21%
CC(C)[C@]1(O)[C@@H](OC(=O)c2ccc[nH]2)[C@]2(O)[C@@]3(C)C[C@@]4(O)O[C@@]5([C@H](O)[C@@H](C)CC[C@]35O)[C@]2(O)[C@]41C	3%[8 µM]	-3%[5.75 µM]	>57	5%[5.75 µM]
C[C@H]1[C@H](C)CC[C@]2(C(=O)O)CC[C@]3(C)C(=CC[C@@H]4[C@]5(C)C[C@H](O)[C@@H](O)[C@@](C)(CO)[C@@H]5[C@H](O)C[C@@]43C)[C@H]12	-3%[8 µM]	-4%[5.75 µM]	>57	40%[5.75 µM]
CN[C@H]1CC[C@@H](c2ccc(Cl)c(Cl)c2)c2ccccc21	10µM*	/	/	/
CC(C)C(O)(C(C)C)C(C)C	-6%[8 µM]	-2%[5.75 µM]	>57	2%[5.75 µM]
C=C(C)COc1ccc(-c2n[nH]c(C)c2Oc2ccccc2OC)c(O)c1	10µM*	6%	>57	-16%
CC[C@H](C)C(=O)O[C@@H]1CCC=C2C=C[C@H](C)[C@@H](CC[C@H]3C[C@@H](O)CC(=O)O3)[C@H]21	6%	-1%	>57	128%
Cc1ccc(-c2nc(CSCC(=O)N3CCCC3)c(C)o2)cc1	7%	-1%	>57	67%
CC(=O)N1CCN(c2ccc(NCc3ccc(C)s3)cc2)CC1	-7%	14%	>57	4µM*[single pt active]
O=C(c1ccco1)N1CCN(c2ncnc3c2cnn3-c2ccccc2)CC1	/	-4%	>57	-1%
CCOC(=O)C1CCCN(c2c(NCC3CCCN3CC)c(=O)c2=O)C1 (stereo unspecified)	-11%	11%	>57	4µM*[single pt active]
Clc1ccc(-c2noc(CN3CCCCC3)n2)cc1	4%[8 µM]	-5%[5.75 µM]	>57	4%[5.75 µM]
C=CCn1c(COc2ccc(CC)cc2)nnc1SC/C(O)=C(\C#N)c1nc2ccccc2[nH]1	0%	5%	>57	1.3µM*
O=c1c(-c2ccc(F)cc2)nc2cnc(N3CCOCC3)nc2n1Cc1ccc(F)cc1	?	0%	>57	4%
Cc1ccc(CNC(=O)C2CCCN(S(=O)(=O)c3cccnc3)C2)cc1 (stereo unspecified)	-9%	-3%	>57	26%
Cc1cc(NC(=O)c2cccc(COc3ccc(Br)cc3)c2)no1	?	29%	>57	4µM*[single pt active]
CC1CCCN(c2nc3c(c(=O)[nH]c(=O)n3C)n2CCCc2ccccc2)C1 (stereo unspecified)	?	3%	>57	16µM*[single pt active]
SMILES	LT uptake inh	AmpC det inh	Prx2 Sm inh	AmpC nodet inh
COc1ccc(CCNc2nc(C)nc3c2oc2ccccc23)cc1OC	10µM*	-2%	>57	101%
COc1ccc2[nH]cc(CCNc3ncncc3-c3cccnc3)c2c1	-3%	6%	>57	10%
CCCCN(CC)S(=O)(=O)c1ccc(C(=O)Nc2nnc(-c3ccccc3Cl)o2)cc1	11%	-1%	>57	6.3µM*
COc1ccc(NC(=O)Nc2cccc(C)n2)cc1	-13%	10%	>57	4µM*[single pt active]
CCOC(=O)C1Cn2c(nc3c(c2=O)C(C)(C)Cc2ccccc2-3)S1 (stereo unspecified)	10µM*	10%	/	85%
CCOC(=O)C1CCCN(c2c(N3CCC(N4CCCCC4)CC3)c(=O)c2=O)C1 (stereo unspecified)	-22%	13%	>57	4µM*[single pt active]
OC[C@@H]1O[C@@H](n2cnc3c(NC4CCCC4)ncnc32)[C@@H](O)[C@H]1O	-2%	-4%	>57	12%
O=C(c1[nH]o[n+](=O)c1C(=O)c1csc2ccccc12)c1csc2ccccc12	?	-6%[5.75 µM]	/	-11%[5.75 µM]
CCOC(=O)c1cc2c(=O)n(C)c3ccccc3c2s1	2%	12%	>57	-2%
CCOC(=O)C1CCCN(c2c(NCC3CCCO3)c(=O)c2=O)C1 (stereo unspecified)	-6%	11%	>57	3.2µM*[single pt active]
CC(C)(C)NC(=O)c1ccc(NC(=O)C2COc3ccccc3O2)cc1 (stereo unspecified)	14%	-2%	>57	8%
FC(F)(F)c1cc(CO[C@@H]2CCCN[C@H]2c2ccccc2)cc(C(F)(F)F)c1	13%	-1%	>57	31%
Cn1c(=O)oc2cc(S(=O)(=O)N3CCC(C(=O)N4CCN(c5ccccc5)CC4)CC3)ccc21	-3%	12%	>57	12%
C=CCn1c(=O)n(CCOC)c(=O)c2sc3ccccc3c21	-10%	12%	>57	4µM*[single pt active]
COc1cccc(NS(=O)(=O)c2nc3nc(C)cc(C)n3n2)c1	1%	13%	>57	4µM*[single pt active]
c1cc(CCN2CCCCC2)ccn1	4%[8 µM]	-4%[5.75 µM]	>57	-8%[5.75 µM]
CCC(C)N(CCNC(=O)CC1Oc2ccc(C)cc2NC1=O)C1CCCCC1 (stereo unspecified)	?	8%	>57	7%
Oc1c(Cl)cc(C(c2cc(Cl)c(O)c(Cl)c2)C(c2cc(Cl)c(O)c(Cl)c2)c2cc(Cl)c(O)c(Cl)c2)cc1Cl	-8%[8 µM]	-3%[5.75 µM]	>57	-26%[5.75 µM]
COc1ccc(-c2noc(-c3cc(C)cc(C)c3)n2)cc1OC	-25%	8%	>57	1.3µM*[single pt active]
Cc1ccc(C(=O)O[C@@H](C(=O)O)[C@@H](OC(=O)c2ccc(C)cc2)C(=O)O)cc1 (tested in a mixture with another compound)	3%	-2%	>57	0%
Cc1ccccc1NS(=O)(=O)c1ccc(C2CNC(=O)C2)cc1 (stereo unspecified)	9%	18%	>57	0%
CCCSc1nnc(Cn2c(=O)sc3ccccc32)n1C	-14%	12%	>57	4µM*[single pt active]
O=C1CCc2cc(S(=O)(=O)N3CCCC3C(=O)N3CCN(c4ccccc4)CC3)ccc2N1 (stereo unspecified)	-4%	27%	>57	4µM*[single pt active]
N[C@@H](Cc1ccccc1)P(=O)(O)O	-14%[8 µM]	-4%[5.75 µM]	>57	3%[5.75 µM]
O=c1c(O)c(-c2ccc(O)c(O)c2)oc2c(OC[C@H]3O[C@@H](O)[C@@H](O)[C@H](O)[C@@H]3O)c(O)cc(O)c12	-13%	0%	>57	-12%
CCn1c(=O)c2cc(C(=O)NCc3cccs3)sc2c2ccccc21	-15%	15%	>57	4µM*[single pt active]
